Records with an inconclusive call do not appear. Activity calls are given as the source filed them. Calls come from the whole dose curve; as a rule, active = well fitted inhibition curve with a large enough effect; inconclusive = small, poorly fitted or top-dose-only effect; inactive = flat fitted curve, though single readings scatter.
Experiments:
Test in all cases: qHTS profiling for inhibitors of Plasmodium falciparum proliferation (AID 504749); note: nearly all actives have a fitted effect of over 60% in size
Details in all cases: P. falciparum in erythrocytes, SYBR Green DNA, 72 h; series mostly up to 28.7 µM
ATS95 = test system: ATS95
Summary of the method: (§1)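 P. falciparum-infected erythrocytes (0.3% parasitemia, 2.5% hematocrit final) were exposed to compounds for 72 h at 37 C in 5% CO2, then lysed with SYBR Green buffer overnight at room temperature; parasite DNA fluorescence was normalized to artemisinin and DMSO controls.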

C2A = test system: C2A
Summary of the method: as §1

CP217 = test system: CP217
Summary of the method: as §1

CP237 = test system: CP237
Summary of the method: as §1

CP238 = test system: CP238
Summary of the method: as §1

CP250 = test system: CP250
Summary of the method: as §1

CP252 = test system: CP252
Summary of the method: as §1

CP256 = test system: CP256
Summary of the method: as §1

CP265 = test system: CP265
Summary of the method: as §1

CP268 = test system: CP268
Summary of the method: as §1

CP269 = test system: CP269
Summary of the method: as §1

CP305 = test system: CP305
Summary of the method: as §1

CP325 = test system: CP325
Summary of the method: as §1

CP329 = test system: CP329
Summary of the method: as §1

Dd2 = test system: Dd2
Summary of the method: as §1

ECU = test system: ECU
Summary of the method: as §1

GB4 = test system: GB4
Summary of the method: as §1

P93_24 = test system: P93_24
Summary of the method: as §1

PAD = test system: PAD
Summary of the method: as §1

SC27B = test system: SC27B
Summary of the method: as §1

Measured: Potency

C[C@H](O)[C@@H]1C(=O)N2C(C(=O)O)=C(SCCN=CN)C[C@@H]12
inactive: all assays above
